In the first assay the target is T1, Tyrosyl-tRNA synthetase, putative (Trypanosoma cruzi (strain CL Brener)) (UniProt Q4DSP6).
T1 sequence (whole entry): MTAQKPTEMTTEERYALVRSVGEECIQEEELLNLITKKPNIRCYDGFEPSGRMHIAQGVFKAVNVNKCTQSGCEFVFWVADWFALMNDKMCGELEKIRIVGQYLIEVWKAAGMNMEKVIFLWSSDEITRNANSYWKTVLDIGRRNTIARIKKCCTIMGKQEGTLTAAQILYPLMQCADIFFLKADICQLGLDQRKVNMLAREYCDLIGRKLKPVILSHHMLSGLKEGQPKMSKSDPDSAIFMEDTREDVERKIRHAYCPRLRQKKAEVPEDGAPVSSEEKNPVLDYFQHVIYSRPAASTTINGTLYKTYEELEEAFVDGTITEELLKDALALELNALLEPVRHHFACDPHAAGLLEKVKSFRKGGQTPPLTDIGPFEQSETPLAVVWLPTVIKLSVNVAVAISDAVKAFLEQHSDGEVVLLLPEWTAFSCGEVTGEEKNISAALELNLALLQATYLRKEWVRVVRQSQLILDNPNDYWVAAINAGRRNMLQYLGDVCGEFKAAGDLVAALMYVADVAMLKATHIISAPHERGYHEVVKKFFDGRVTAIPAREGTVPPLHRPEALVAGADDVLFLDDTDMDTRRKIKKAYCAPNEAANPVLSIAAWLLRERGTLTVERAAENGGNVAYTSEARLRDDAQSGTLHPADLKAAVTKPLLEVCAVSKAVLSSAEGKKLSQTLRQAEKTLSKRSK
Description: Trypanosoma cruzi tyrosyl tRNA synthetase (TcYRS) _High Tyrosine SOP. The note with it: 30 µM. It is filed as functional. Details: scale not given: in the data most compounds retested in dose-response had high values.
As for `CN(C)C(=O)N1CCOCC2(CCN(c3ccccn3)C2)C1` (stereo not drawn), the Percent Effect worked out at 1.07%.

As to `CCN(CC)Cc1ccc(C(=O)N2CCCCC2Cn2cccn2)o1` (stereo not drawn), the Percent Effect amounted to 0%.

In the case of `O=C(c1ccc(F)c(F)c1)N1CCCSCC1CN1CCCC1` (stereo not drawn), the Percent Effect was 7.41%.

Turning to `Cn1cc(N2CC3(CCN(CC4CCOCC4)CC3)OCC2=O)cn1`, the Percent Effect was 4.23%.

For the compound `Cc1cn2nc(N3CCCC3CC(C)(C)C)sc2n1` (stereo not drawn), the Percent Effect was found to be 3.12%.

Regarding `CCSc1cc(C(=O)NCCC(=O)Nc2ccccn2)ccn1`, the Percent Effect was determined as 5.38%.

In the case of `CC(C)Cc1noc(CN2CCN(CCO)CC2)n1`, the Percent Effect was found to be 3.43%.

Take `CCOc1cc(F)ccc1NS(=O)(=O)c1cc(C)c(C(=O)O)s1`: the Percent Effect is -5.38%.

Regarding `O=C(CC1CC1)NCc1cn2c(n1)CN(CC1CC1)CC2`, the Percent Effect was -3.19%.

Consider `COc1cccc2c1OCC(NC(=O)NCc1cccs1)C2` (stereo not drawn), for which the Percent Effect turned out to be 4.25%.

For `Cc1nc(-c2ccsc2)ccc1C(=O)NCCC(=O)N1CCCC1`, the Percent Effect was -1.47%.

With `COc1ccc(-c2nc(CN3CC(n4cc(C)cn4)C3)no2)cc1`, the Percent Effect was 6.45%.

For the compound `Cn1nc(CNC(=O)C2CC2)cc1C1CC1`, the Percent Effect stood at 0%.

For the compound `CCCc1n[nH]c(C2CN(Cc3nnc(C4CC4)o3)CCO2)n1` (stereo not drawn), the Percent Effect turned out to be 3.45%.

For `CC(=O)N1CCCN(C(=O)c2cnc3n[nH]c(C)c3c2)CC1`, the Percent Effect is 9.36%.

For the compound `COc1ccc(C2(CNC(C)c3nnc(C)o3)CCCCC2)cc1` (stereo not drawn), the Percent Effect was 0.529%.

On to `CCN(CC)Cc1cn2c(n1)CN(C(=O)c1cnccn1)CC2`, for which the Percent Effect is 3.24%.

In the case of `OCCOc1nc(-c2ccccc2Cl)no1`, the Percent Effect amounted to 6.45%.

With `CCN(C)c1ncnc2c1CCN(C(=O)N1CCCC1)CC2`, the Percent Effect is 4.17%.

With `NCC1CN(c2nc(-c3ccccc3)nc3c2CCNCC3)CCO1` (stereo not drawn), the Percent Effect is 24%.

On to `Cc1cnc(N2CCn3cc(CNC(=O)CC4CC4)nc3C2)nc1`, for which the Percent Effect is -8.51%.

Consider `Cc1cnn(C2CCCN(C(=O)CCc3nccs3)C2)c1` (stereo not drawn), for which the Percent Effect came to 2.46%.

Regarding `CC(C)NC(=O)N1CCC(n2ccc(C(F)(F)F)n2)CC1`, the Percent Effect was 0%.

On to `CC(=O)N1CCCN(C(=O)c2csc(-c3ccc(C)cc3C)n2)CC1`, for which the Percent Effect was 5.94%.

With `O=C1NCC2(CCCN(CCc3ccccc3)C2)Oc2ccccc21` (stereo not drawn), the Percent Effect is -1.07%.

Take `Cc1ccc(-c2cc(CNC(=O)N3CCC(CO)CC3)on2)cc1`: the Percent Effect was determined as 6.93%.

As for `CC(C)N1CCC(NCc2cccnc2N(C)Cc2ccccc2)CC1`, the Percent Effect was determined as 1.64%.

As to `COCC1CN(C(=O)CNC(C)=O)Cc2ncnn2C1` (stereo not drawn), the Percent Effect amounted to 6.45%.

`CN1CCOC(CNCc2cccc(OCc3ccccn3)c2)C1` (stereo not drawn): the Percent Effect worked out at 7.39%.

For `C=Cn1ncc(CN2C[C@@H]3CCCN3C[C@@H]2Cc2ccccc2)c1C`, the Percent Effect came out at 6.45%.

`O=C(CCNS(=O)(=O)c1ccc2c(c1)CCCC2)NCc1ccoc1`: the Percent Effect is 4.92%.

As to `CN(CCc1ccccc1)C1CCCN(Cc2nccn2C)C1` (stereo not drawn), the Percent Effect stood at 6.45%.

Take `CC(=O)N1CCOCC2(CN(Cc3ccc(C)o3)CCO2)C1` (stereo not drawn): the Percent Effect was found to be 3.19%.

Turning to `O=c1cc(Cn2ccnc2)nc2n1CCCN(Cc1ccsc1)C2`, the Percent Effect was 7.41%.

`O=C(Cc1ccccc1F)N1C[C@@H]2COC[C@]2(COc2cccnc2)C1`: the Percent Effect worked out at 3.24%.

With `c1ccc(-c2cc(CN3CCC(c4ccn[nH]4)CC3)on2)cc1`, the Percent Effect worked out at 0.529%.

As to `CCc1nnc2n1CCN(Cc1csc(-c3ccsc3)n1)C2`, the Percent Effect came to 4.21%.

Take `Cc1cc(NC(=O)Cn2cc(C#N)c(=O)c3cc(Br)ccc32)no1`: the Percent Effect was -14.8%.

For the compound `COCc1nc2cc(NCc3ccc(C)o3)ccc2o1`, the Percent Effect was determined as 13.9%.

The next assay concerns the target T1, Tyrosyl-tRNA synthetase, putative (Trypanosoma cruzi (strain CL Brener)). Description: Trypanosoma cruzi tyrosyl tRNA synthetase (TcYRS) SOP. The note with it: 30 µM. The format is functional. Details: scale not given: direction of the effect not stated beside the values.
With `CN(C)C(=O)N1CCOCC2(CCN(c3ccccn3)C2)C1` (stereo not drawn), the Percent Effect worked out at 1.24%.

`CCN(CC)Cc1ccc(C(=O)N2CCCCC2Cn2cccn2)o1` (stereo not drawn): the Percent Effect was found to be 1.22%.

As to `O=C(c1ccc(F)c(F)c1)N1CCCSCC1CN1CCCC1` (stereo not drawn), the Percent Effect is 16.7%.

Turning to `Cn1cc(N2CC3(CCN(CC4CCOCC4)CC3)OCC2=O)cn1`, the Percent Effect was 12.8%.

`Cc1cn2nc(N3CCCC3CC(C)(C)C)sc2n1` (stereo not drawn): the Percent Effect was found to be 7.59%.

As for `CCSc1cc(C(=O)NCCC(=O)Nc2ccccn2)ccn1`, the Percent Effect stood at 17.5%.

Take `CC(C)Cc1noc(CN2CCN(CCO)CC2)n1`: the Percent Effect came out at 9.76%.

In the case of `CCOc1cc(F)ccc1NS(=O)(=O)c1cc(C)c(C(=O)O)s1`, the Percent Effect was -1.24%.

Regarding `O=C(CC1CC1)NCc1cn2c(n1)CN(CC1CC1)CC2`, the Percent Effect came out at 8.97%.

On to `COc1cccc2c1OCC(NC(=O)NCc1cccs1)C2` (stereo not drawn), for which the Percent Effect was found to be 13%.

As to `Cc1nc(-c2ccsc2)ccc1C(=O)NCCC(=O)N1CCCC1`, the Percent Effect stood at 9.76%.

Consider `COc1ccc(-c2nc(CN3CC(n4cc(C)cn4)C3)no2)cc1`, for which the Percent Effect was 21%.

In the case of `Cn1nc(CNC(=O)C2CC2)cc1C1CC1`, the Percent Effect was 11.5%.

Regarding `CCCc1n[nH]c(C2CN(Cc3nnc(C4CC4)o3)CCO2)n1` (stereo not drawn), the Percent Effect worked out at 8.86%.

In the case of `CC(=O)N1CCCN(C(=O)c2cnc3n[nH]c(C)c3c2)CC1`, the Percent Effect was 23.5%.

Take `COc1ccc(C2(CNC(C)c3nnc(C)o3)CCCCC2)cc1` (stereo not drawn): the Percent Effect turned out to be 0%.

Consider `CCN(CC)Cc1cn2c(n1)CN(C(=O)c1cnccn1)CC2`, for which the Percent Effect was 7.69%.

On to `OCCOc1nc(-c2ccccc2Cl)no1`, for which the Percent Effect was found to be 20%.

Regarding `CCN(C)c1ncnc2c1CCN(C(=O)N1CCCC1)CC2`, the Percent Effect worked out at 15%.

With `NCC1CN(c2nc(-c3ccccc3)nc3c2CCNCC3)CCO1` (stereo not drawn), the Percent Effect came out at 28.4%.

As to `Cc1cnc(N2CCn3cc(CNC(=O)CC4CC4)nc3C2)nc1`, the Percent Effect is -16.7%.

With `Cc1cnn(C2CCCN(C(=O)CCc3nccs3)C2)c1` (stereo not drawn), the Percent Effect was 3.7%.

In the case of `CC(C)NC(=O)N1CCC(n2ccc(C(F)(F)F)n2)CC1`, the Percent Effect worked out at 7.5%.

As to `CC(=O)N1CCCN(C(=O)c2csc(-c3ccc(C)cc3C)n2)CC1`, the Percent Effect was found to be 23.2%.

Consider `O=C1NCC2(CCCN(CCc3ccccc3)C2)Oc2ccccc21` (stereo not drawn), for which the Percent Effect turned out to be 6.49%.

With `Cc1ccc(-c2cc(CNC(=O)N3CCC(CO)CC3)on2)cc1`, the Percent Effect was found to be 13.4%.

Regarding `CC(C)N1CCC(NCc2cccnc2N(C)Cc2ccccc2)CC1`, the Percent Effect was 6.17%.

Regarding `COCC1CN(C(=O)CNC(C)=O)Cc2ncnn2C1` (stereo not drawn), the Percent Effect is 13.6%.

As to `CN1CCOC(CNCc2cccc(OCc3ccccn3)c2)C1` (stereo not drawn), the Percent Effect stood at 11.4%.

Consider `C=Cn1ncc(CN2C[C@@H]3CCCN3C[C@@H]2Cc2ccccc2)c1C`, for which the Percent Effect is 14.3%.

Take `O=C(CCNS(=O)(=O)c1ccc2c(c1)CCCC2)NCc1ccoc1`: the Percent Effect amounted to 11.1%.

On to `CN(CCc1ccccc1)C1CCCN(Cc2nccn2C)C1` (stereo not drawn), for which the Percent Effect turned out to be 6.17%.

Consider `CC(=O)N1CCOCC2(CN(Cc3ccc(C)o3)CCO2)C1` (stereo not drawn), for which the Percent Effect is 1.28%.

Turning to `O=c1cc(Cn2ccnc2)nc2n1CCCN(Cc1ccsc1)C2`, the Percent Effect came out at 5.13%.

Turning to `O=C(Cc1ccccc1F)N1C[C@@H]2COC[C@]2(COc2cccnc2)C1`, the Percent Effect worked out at 12.8%.

`c1ccc(-c2cc(CN3CCC(c4ccn[nH]4)CC3)on2)cc1`: the Percent Effect amounted to 7.32%.

In the case of `CCc1nnc2n1CCN(Cc1csc(-c3ccsc3)n1)C2`, the Percent Effect is 2.56%.

For `Cc1cc(NC(=O)Cn2cc(C#N)c(=O)c3cc(Br)ccc32)no1`, the Percent Effect was -60.5%.

With `COCc1nc2cc(NCc3ccc(C)o3)ccc2o1`, the Percent Effect was determined as 15.8%.

The record behind these values is ChEMBL document CHEMBL3988442, “University of Dundee, Small-Polar-MMV Screening Library” (2021).
